Measurements published in paper PMC12136788.
Substitutions are numbered along the chain they refer to. Whole data set: some 5,800 sequences, median “enrichment r” near 0.68, cut for the highest 2% near 11. Shown is part of a subset that was picked to be rich in the highest values.

T1: UNK ZnF1-6 (called full-length) (human, UniProt Q9C0B0 30-357)
T1 sequence: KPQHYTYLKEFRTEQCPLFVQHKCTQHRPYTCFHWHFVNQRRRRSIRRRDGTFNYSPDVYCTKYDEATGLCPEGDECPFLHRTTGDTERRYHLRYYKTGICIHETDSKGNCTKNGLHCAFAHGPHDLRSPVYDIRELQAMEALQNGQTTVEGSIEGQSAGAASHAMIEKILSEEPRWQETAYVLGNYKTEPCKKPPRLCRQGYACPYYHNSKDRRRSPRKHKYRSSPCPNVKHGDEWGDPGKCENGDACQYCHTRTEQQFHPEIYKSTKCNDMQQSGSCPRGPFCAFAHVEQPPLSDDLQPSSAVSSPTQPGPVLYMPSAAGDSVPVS

B1: chr2:1632960:1633155:-|3pUTR|ENSG00000130508|msi1|total|mutant (ssRNA)
RNA: GGGAGUUCUACAGUCCGACGAUCGUCCAUUUUUCCGGUAUCCGAUAUGGCAGAAAAACCAUUUCCACUAUGCAAAGUUCUUUCCGACGUCAGUGAAAAUCAACUCUCAUACCUCAUGGUCUCUCUUUAAUUGACCAAAACCUUCAACAGAGGAUUGAGCAUCA
B2: chr11:119024350:119024909:-|three_prime_utr|ENSG00000137700|control|control|control (ssRNA)
RNA: GGGAGUUCUACAGUCCGACGAUCUCCCACGGUGGCCUUCCCCCUGCACGCUCUGCGGGGAGAAAAGGAGGGGCCUGCCUGGCUAGCCCUGAACCUUUCACUUUCCAUUUCUGCGCCUUUUCUGUCACCCGGGUGGCGCUGGAACAACAGAGGAUUGAGCAUCA
B3: ENSG00000099904:stop:overlap|stop_codon|ENSG00000099904|stop_codon|NA|stop_codon (ssRNA)
RNA: GGGAGUUCUACAGUCCGACGAUCGGGCCAUGUGCCGCCUGCACUUGGCUGCCUCCAGUCUUUUCCCCAGCCUCUCGGGGCCCUAGCAGGAUGACAAGUAGGCGGCUCUGGGGCCCAGGACAGCCCAGCUGGGGACCCAGGAGGCAACAGAGGAUUGAGCAUCA
B4: chr2:216675367:216675485:-|3pUTR|ENSG00000115461|msi1|FALSE|unique (ssRNA)
RNA: GGGAGUUCUACAGUCCGACGAUCGCCAGGCAGAGGCCAGCCCUCCGUGGUGCACACAGCACGCGCCUCAGUCCAUCCCAUUUUAGUCUUUAAACCCUCAGGAAGUCACAGUCUCCGGACACCACACCACAUGAGCCCAACAGGCAACAGAGGAUUGAGCAUCA
B5: chr15:63775065:63775180:-|CDS|ENSG00000103657|unk|FALSE|unique (ssRNA)
RNA: GGGAGUUCUACAGUCCGACGAUCUGGUUCAGCAGAUGUCCAUUCUGUUAGUGAACGCCCCCGGUCAAGCACUGAUGCACUUAUAGAAAUGGGUGUUCGAACUGGUCUAAGUUUAUUAUUUGCGCUUCUAAGACAAAGUUGGAUCAACAGAGGAUUGAGCAUCA
B6: chr14:77132432:77132533:-|3pUTR|ENSG00000177108|unk|total|mutant (ssRNA)
RNA: GGGAGUUCUACAGUCCGACGAUCUGUGAUUGCUGGACCCAGAGGCAAGAUCUGCAGAGAUGCCUGUGAGAUAUUUGCUUUCCCCGAGGGGAGUGUGGGCAUGGGAGGGGUCUGAAAAUCAGGACCCAACCCAGCCACUGAAGACAACAGAGGAUUGAGCAUCA
B7: chr6:15520333:15520434:+|3pUTR|ENSG00000008083|unk|FALSE|unique (ssRNA)
RNA: GGGAGUUCUACAGUCCGACGAUCCUUGCUGUAGGAUUCAAGCUGUCUUUGCACUAGCUCUAAAGAAGAUUUUCUUCUGGUUUUAGAGAACUAAUUUUGUUUUAGCAUUAAACUGUUGAACUUUUUUUUGUACUUAGAAAACCUCAACAGAGGAUUGAGCAUCA
B8: ENSG00000070961:be:win_6151|3pUTR|ENSG00000070961|bound_else_gene|NA|bound_elsewhere_windowed (ssRNA)
RNA: GGGAGUUCUACAGUCCGACGAUCCAAUCACUUUUUCUCUUUUAUCCUCUAACCAAAAAAUUGUUUAAUUUUGCAUCCCAAAUGUUUUUAAUCUUUGUAUAUUUUUUAAAAAUCCUUUUCUCCUCAUCAUUGCCUUUUUUGUGGCAACAGAGGAUUGAGCAUCA
B9: chr8:22006364:22006465:+|3pUTR|ENSG00000130227|msi1|FALSE|unique (ssRNA)
RNA: GGGAGUUCUACAGUCCGACGAUCUGUUGCUGCUAGUUGUACACAUCUCUAGUUCAGCUCUUGCCCACGGGACACUCAUCAAUUAGGUUUUAUUUUUAUUUCUUUCCUCUACCCCCAGAAACAAGCCUGUUAAUUUUUUUUCCUCAACAGAGGAUUGAGCAUCA
B10: chr7:7234405:7234460:+|CDS|ENSG00000106392|msi1_unk|FALSE|overlapping (ssRNA)
RNA: GGGAGUUCUACAGUCCGACGAUCAAUUUUUUAACCUUCCUCUGUGGAUCAGCAAUAGGAUUUCUUUUAUGUUCUCAGCUAUUUAGUAUUUUGUUGGGAGAAAAGGUUGACACCCAGCCUAAUGUUCUUCAUAAUGAUCCUCAUCAACAGAGGAUUGAGCAUCA
B11: chr13:51761002:51761103:+|3pUTR|ENSG00000139668|unk|FALSE|unique (ssRNA)
RNA: GGGAGUUCUACAGUCCGACGAUCACGGCAAGAUUGUAAUCCUGCUGUAUUCCUCGCCCUCUGUAUUCUAUCCCUUUAAAAACUAGAUAUUUAAACAUUUUAUCCUAAUGUGUUUCAUCAGAACACUUUGCACACUUUCUUACUCAACAGAGGAUUGAGCAUCA
B12: chr6:43186014:43186115:+|CDS|ENSG00000112659|msi1|total|mutant (ssRNA)
RNA: GGGAGUUCUACAGUCCGACGAUCCUGCUUUUCUCCUUGGUGAAGCGCUACCUUUGUGUCACGUCCCUCCUGGAUCAGCUGAACCGCAGUCCAGAGCUGGGAGCUGGAGACCAAAGCUCCCCAUGUGCCACAAGAGAGAAAAGCCAACAGAGGAUUGAGCAUCA
B13: chr8:22006364:22006465:+|3pUTR|ENSG00000130227|msi1|total|mutant (ssRNA)
RNA: B9 RNA with U33C, A34C, U49C, A50C, U83C, A84C
B14: ENSG00000137168:stop:overlap|stop_codon|ENSG00000137168|stop_codon|NA|stop_codon (ssRNA)
RNA: GGGAGUUCUACAGUCCGACGAUCCAAACUCCCAGGACCGCCCUGUGGACGACGUGAAGAUCAUUAAGGCAUACCCUUCUGGGUAGACUUGCUACCCUCUUGAGCAGCUCUUCUGAGAUGGCCCCAGUGAACCAGCUUCUAGAUCAACAGAGGAUUGAGCAUCA
B15: chr2:74214837:74214938:+|3pUTR|ENSG00000065911|msi1_unk|FALSE|overlapping (ssRNA)
RNA: GGGAGUUCUACAGUCCGACGAUCCUGUCCUUUUGAGGCUUAGUCAGUUUAUUGGGAAAAUGUUUAGGAUUAUUCCUUGCUAUUAGUACUCAUUUUAUGUAUGUUACCCUUCAGUAAGUUCUCCCCAUUUUAGUUUUCUAGGACCAACAGAGGAUUGAGCAUCA
B16: chr2:74214837:74214938:+|3pUTR|ENSG00000065911|msi1_unk|total|mutant (ssRNA)
RNA: B15 RNA with U40C, A41C, U64C, A65C, U83C, A84C, U130C, A131C, U138C, A139C
B17: chr3:25596636:25596694:+|3pUTR|ENSG00000077092|msi1_unk|FALSE|overlapping (ssRNA)
RNA: GGGAGUUCUACAGUCCGACGAUCUCCCCAGUACCUUCAGUUCCAGGAUUUAAAAUGCAAGAAAAAACAUUUUUACUGCUGCUUAGUUUUUGGACUGAAAAGAUAUUAAAACUCAAGAAGGACCAAGAAGUUUUCAUAUGUAUCCAACAGAGGAUUGAGCAUCA
B18: ENSG00000147536:stop:overlap|stop_codon|ENSG00000147536|stop_codon|NA|stop_codon (ssRNA)
RNA: GGGAGUUCUACAGUCCGACGAUCUCCGCUACGUCCUCAGCAGCUACUUGCGGUGUCGCCUCAUGAAGUUCCCAAACCAGAUCUAGAUUCUUACGUGUUUCUGAGAGUGAGAGAACGACAAGAAAACAUACUGGUAGAACCAGACAACAGAGGAUUGAGCAUCA
B19: chr19:44386474:44388102:-|CDS|ENSG00000267508|control|control|control (ssRNA)
RNA: GGGAGUUCUACAGUCCGACGAUCGGCAUGUGGUAAGGGCUUCAGUCGUAAUUCAUACCUCCUUGCCCAUCAGAGAGUGCAUAUAGAUGAGACACAGUACACACACUGUGAGCGUGGAAAGGACCUUCUGACUCAUCAAAGACUCAACAGAGGAUUGAGCAUCA
B20: ENSG00000198589:be:win_1001|CDS|ENSG00000198589|bound_else_gene|NA|bound_elsewhere_windowed (ssRNA)
RNA: GGGAGUUCUACAGUCCGACGAUCUCAACACUAGCGAUACCUUUGACAAAUGUUUCCUGGGCUCAUCAGAAACAGCAGAUGCUAAUAGAGUAUUCUGUGGUCAGAUGACUGCAGUUUACCUUUUCAGUGAAGCUCUAAAUGCAGCAACAGAGGAUUGAGCAUCA
B21: chr1:114568131:114568247:-|CDS|ENSG00000116752|unk|total|mutant (ssRNA)
RNA: GGGAGUUCUACAGUCCGACGAUCUUCCCGUUGGGUAUCCCUGGUCAGUAAGAAUUAUGAGAUUGAACGGACUAUUGUUCAGCCCGAAAAUGAAAUCUAUCAAAUUAAGCAGCAACAUGGAGAGGCAAACAAAGAAAACAUCCGCAACAGAGGAUUGAGCAUCA
B22: chr11:85659139:85659240:-|3pUTR|ENSG00000137504|msi1|FALSE|unique (ssRNA)
RNA: GGGAGUUCUACAGUCCGACGAUCGUCUGAUUUAGUAAAAUUUUAAAGCUAAAUAAUCUGAUGACUCUUGAAAGUUUAAUUGGUAGUAUGACAUUUAUGUUUUUUUCCCCCAGACUCACAGCCAAUACAAAGUUUUGAGACUCCCAACAGAGGAUUGAGCAUCA

Molecular target: T1, UNK ZnF1-6 (called full-length)
Test: nsRBNS (natural sequence RNA bind-n-seq); RBNS binding buffer (assumed for nsRBNS): 25 mM Tris pH 7.5, 150 mM KCl, 3 mM MgCl2, 0.01% Triton X-100, 500 ug/ml BSA, 20 U/ml SUPERase-In, 4 C; UNK is unkempt and MSI1 is Musashi-1; names of the RNAs are library labels; protein concentration not given here; high values mean tight binding

Binder	binding signal [enrichment R]
B1	0.41
B2	0.719
B3	1.2
B4	2.44
B5	0.696
B6	0.528
B7	3.46
B8	4.78
B9	41.4
B10	2.12
B11	28.5
B12	0.544
B13	2.95
B14	0.7
B15	12.4
B16	0.338
B17	0.303
B18	33.9
B19	0.503
B20	0.527
B21	0.717
B22	1.52
